Most compounds without a hit are left out; they make up all but 13% or so of the library.
Pf growth 48h = P. falciparum growth inhibition at 48 hours (one generation) | 5.9% of 310,000 active | AID 504832 | Potency, µM (doses to about 28.7 µM), inactives show at the highest dose activity change, negative = inhibition, most hits filed as inhibitors | P. falciparum luciferase growth in erythrocytes, 48 h; further: potency means the concentration at half of the fitted maximal effect
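Firefly luciferase activity from engineered P. falciparum reports growth; inhibitors lower the luminescent signal. Cultures contained 2% hematocrit erythrocytes at 0.1% final parasitemia.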
Pf growth 96h = P. falciparum growth inhibition at 96 hour, primary screen for plastid delayed-death inhibitors. Potency, µM (top dose mostly 28.7 µM), without a hit: top-dose activity change, negative = inhibition, hits mostly inhibitors. P. falciparum luciferase reporter growth, 96 h. 6.9% of 320,000 active; further: potency means the concentration at half of the fitted maximal effect
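Two parasite generations (96 h, 37 C, 5% CO2) of compound exposure in infected erythrocytes (0.05% parasitemia, 2% hematocrit). Luciferase-reporter P. falciparum; decreased luminescence indicates inhibited growth, aimed at apicoplast-acting delayed death.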
HCMV inh = blocks human cytomegalovirus replication; HFF cells, HCMV-luciferase reporter, 72 h; active compounds read low; AID 1259415; 4.5% of 410,000 active; activity change, negative = inhibition, % at 57.5 µM; in the data active means activity change below about -60%; inconclusive means no clear call, values can overlap the other calls; inactive means above about -39%
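Inhibition of viral replication was scored as loss of reporter luminescence in HFFs infected with HCMV-luciferase (MOI 1 PFU/cell) for 72 h; compounds tested at 2 doses, normalized to buffer and Salinomycin controls.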
HCV inh = HCV inhibition. Huh7.5.1 HCVcc-Cre infection, luciferase reporter, 44 h. Potency, µM (highest dose often 41.8 µM), for inactives: at the highest dose activity change, negative = inhibition, usual class: inhibitors. 3.4% of 340,000 active. AID 651820; further: potency means the concentration at half of the fitted maximal effect
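Antiviral activity was scored by luciferase reporter output from cells infected with HCVcc-Cre (~0.5 moi) in presence of compound, 44 h infection period, cells seeded 1,000/well 4 h prior.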
An asterisk follows results filed as active; ? = inconclusive; nt = not tested or not shown; + = active, no number. Unless noted, the call rests on the fitted dose curve; in most records, active means well fitted inhibition curve with a large enough effect; inconclusive means small, poorly fitted or top-dose-only effect, or another doubt; inactive means no such curve, though single readings can be large or run the other way. On the % scale 0 is the no-effect control and ±100 the full control effect.

SMILES | Pf growth 48h | Pf growth 96h | HCMV inh | HCV inh
NS(=O)(=O)c1ccc(NC(=O)c2ccc3c(c2)CCN3S(=O)(=O)c2ccccc2)cc1 | -22% | 4% | ? | 32µM*
O=C(O)c1ccc(NC(=O)c2cn(-c3ccccc3)nc2-c2ccccc2)cc1 | 25% | -5% | 23 | 12%
O=C1NC[C@H](Cc2ccc(O)cc2)N(CCc2cc(C(F)(F)F)cc(C(F)(F)F)c2)C1=O | nt | nt | -22 | nt
CCN(c1ccccc1)S(=O)(=O)c1cc(C(=O)Nc2ccccc2Cl)ccc1F | -4% | 2.9µM* | -63* | ?
Cc1ccc(-n2cnc3cc(C(=O)NC4CCCCCC4)ccc32)cc1Cl | nt | nt | -34 | nt
COc1ccc(C(=O)Nc2cccc3c2CCCC3)c(OC)c1 | nt | nt | -32 | 32µM*
Cc1ccc(S(=O)(=O)c2cn(C)c3cc(N4CCCC(C)C4)c(F)cc3c2=O)c(C)c1 (centres undefined) | nt | nt | -34 | nt
COc1ccc(OCC(=O)N2CCN(S(=O)(=O)c3ccc(Cl)s3)CC2)cc1 | -4% | ? | 19 | 2%
COc1ccc(C(=O)N2CCN(c3nc4c(C)c(Cl)ccc4s3)CC2)c(OC)c1 | nt | nt | -39 | nt
COC(=O)c1sc2ccccc2c1S(=O)(=O)N1CCN(c2ccc(C(C)=O)cc2)CC1 | nt | nt | 30 | nt
COc1cc(C(=O)Nc2ccc3c(c2)Cc2ccccc2-3)cc(OC)c1OC | 14% | ? | -25 | ?
COc1ccc(C(CNC(=O)c2ccc(OCc3c(C)noc3C)cc2)N2CCCC2)cc1 (centres undefined) | 4.7µM* | 3.7µM* | 44 | ?
S=C(Nc1ccc(Oc2ccccc2)cc1)NC1CCCCCC1 | -2% | 17% | -32 | ?
Cc1ccc(CC(=O)Nc2nccs2)cc1C | 1% | ? | -94* | 10%
O=C1C(Nc2ccc(O)cc2)=C/C(=N/S(=O)(=O)c2cccs2)c2ccccc21 | ? | 0.47µM* | -99* | 3.5µM*
COc1ccc(Cl)cc1NC(=O)c1ccco1 | 8% | nt | -5 | 11µM*
O=c1[nH]c(CN2CCN(c3ccccc3)CC2)nc2scc(-c3ccccc3)c12 | ? | ? | -17 | ?
COc1ccccc1-c1ccc(SCC(=O)Nc2cc(C)on2)nn1 | 5% | 41% | -19 | -24%
Cc1cccc(-c2cnc(C(O)c3ccc(F)c(C)c3)[nH]2)c1 (centres undefined) | nt | nt | 59 | nt
Cc1ccc(CN2C(=O)c3ccccc3C2C(=O)NC2CCCCCC2)cc1 (centres undefined) | nt | nt | -20 | nt
CNC(=O)COC(=O)c1ccccc1NC(=O)c1ccco1 | -2% | 3% | -101* | -10%
Cc1c(C(=O)N2CCCCC2)c(S(=O)(=O)N2CCC(C)CC2)c(C)n1C | 19% | 39% | + | 31%
NC(=O)c1ccsc1NC(=O)CSc1ccccc1F | 98% | 9.3µM* | 0 | -6%
CSCC[C@H](NC(=O)c1cc([N+](=O)[O-])ccc1Cl)c1nc2ccccc2[nH]1 | 12µM* | 15µM* | -17 | ?
COc1cccc(NS(=O)(=O)c2ccc3[nH]cc(C(=O)NCCc4ccccc4)c(=O)c3c2)c1 | nt | nt | 0 | nt
SMILES | Pf growth 48h | Pf growth 96h | HCMV inh | HCV inh
COc1cccc(C(C(=O)NC2CCCCC2)N(C(=O)c2ccco2)c2ccc(-n3cnnn3)c(C)c2)c1 (centres undefined) | 15µM* | -10% | -4 | -6%
CC1Sc2ccc(S(=O)(=O)N3CCC(C(=O)N(C)Cc4ccccc4)CC3)cc2NC1=O (centres undefined) | 9.3µM* | 5.9µM* | -64* | ?
CCOC(=O)C1(CC2CCCCO2)CCN(Cc2ccc(OC)cc2F)CC1 (centres undefined) | -6% | -3% | -30 | ?
CC12CCC(C(=O)N(CSC(=S)N/N=C\c3ccccc3O)C1=O)C2(C)C (centres undefined) | 10µM* | ? | 54 | 0%
Cc1cc(C)cc(NC(=O)C(c2ccccc2)N2CCN(CC(=O)NC3CC3)CC2)c1 (centres undefined) | 5.2µM* | 9.3µM* | 27 | ?
Oc1ccc(COc2cccc3ccccc23)c2cccnc12 | 2.6µM* | 5.2µM* | nt | nt
CCOC(=O)C1=C(CN2CCC(C)CC2)NC(=O)NC1c1ccc(F)cc1 (centres undefined) | nt | nt | -3 | nt
COc1cc(Cl)c(C)cc1NC(=O)c1cc(CN2CCOCC2)on1 | nt | nt | -1 | nt
Cc1ccc(NC(=O)COc2ccccc2C#N)cc1S(=O)(=O)N1CCCCCC1 | ? | 8.3µM* | -40 | 10µM*
CCC(C)c1ccc(NC(=O)c2[nH]c(C)c(C(C)=O)c2C)cc1 (centres undefined) | 4.7µM* | 3.3µM* | 56 | ?
COc1ccc(NC(=O)C2(C)CCN2C(=O)c2ccccc2CCc2ccccc2)cc1OC (centres undefined) | nt | nt | -29 | nt
Cc1ccc[n+](CC(=O)/C=C2\N(C)c3ccccc3C2(C)C)c1 | ? | 0.37µM* | -98* | -4%
COc1cccc(-c2nc(S(=O)(=O)c3ccccc3)c(N3CCC(C)CC3)o2)c1 | nt | nt | 5 | nt
COc1ccc(/C=N/N=C2\SC(CC(=O)O)C(=O)N2c2ccccc2)cc1 (centres undefined) | 10% | 1.7µM* | -37 | 23%
Cc1cccc(NC(=O)CSc2nc3ccccc3nc2N2CCCCC2)c1 | 13µM* | ? | -84* | 1%
COc1ccc2c(c1)c(=O)c(S(=O)(=O)c1ccc(C)c(C)c1)cn2CC(=O)Nc1ccccc1 | nt | nt | 7 | nt
CC(C)(C)OC(=O)N1CCC(NC(=O)c2[nH]c(C(F)(F)F)nc2-c2ccccc2)CC1 | nt | nt | -6 | nt
O=C(O)CSc1cc(NS(=O)(=O)c2ccc(Cl)cc2)c2ccccc2c1O | ? | ? | -93* | ?
Cc1ccc(-c2nc3sc4c(c3c(=O)n2N)CCCC4)cc1 | nt | 7.4µM* | 119 | ?
O=C(C1CC1)N1c2ccccc2Sc2ccccc21 | 12µM* | 26% | 4 | -17%
Cc1cc(-c2csc(Nc3ccccn3)n2)ccc1F | -13% | ? | 158 | 6.3µM*
COCCNC(=O)c1c(NC(=O)Cc2coc3cc(C)ccc23)sc2c1CCCC2 | nt | nt | -10 | nt
Cc1ccc(CC(=O)c2ccc(Cl)cc2)cc1 | 102% | 39% | 58 | 3%
COCCn1nnnc1C(c1ccccn1)N1CCN(c2cccc(C)c2C)CC1 (centres undefined) | ? | ? | -6 | 1%
CCCCOc1ccc(S(=O)(=O)N2CCN(c3ccccc3OCC)CC2)cc1 | nt | nt | 17 | nt
CCN1CCN(C(c2cccc(OC)c2OC)c2nnnn2Cc2ccco2)CC1 (centres undefined) | 21% | 16% | -83* | -9%
O=C(/C=C/c1cccc2ccccc12)c1ccncc1 | 13% | ? | -83* | 16µM*
CCn1cc(S(=O)(=O)c2cc(C)cc(C)c2)c(=O)c2cc(F)c(N3CCC(C)CC3)cc21 | nt | nt | 5 | nt
